Test results from the supplement of paper PMC6897291.
Counter-ions that a name gives are not always drawn.

The compounds below were run on RIVA (assay: growth inhibition by drug plus 177Lu-lilotomab satetraxetan (1 - RLU/untreated control) (fraction); higher = stronger inhibition). Conditions: 100 nM; time (day): 4; 177Lu-lilotomab satetraxetan 0.5 ug/ml.
In short: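 A radiolabelled anti-CD37 antibody conjugate (~600 MBq/mg) was applied for 18 h at 0.5 µg/ml to RIVA and 1 µg/ml to U-2932 cells, with untreated cells run alongside. All cells were washed and seeded at 3,000 cells/well onto library-printed plates at 10/100 nM (RIVA) or 10/1,000 nM (U-2932). Growth inhibition was based on RealTime-Glo luminescence compared with untreated no-drug wells. Daily reads began on day 3 after 1 h at 37°C, with each value being 1 − RLU/mean of the 48 such wells on that plate.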

| SMILES | growth inhibition by drug plus 177Lu-lilotomab satetraxetan |
| --- | --- |
| O=C1CN2Cc3c(ccc(Cl)c3Cl)N=C2N1 [Anagrelide] | 0.612 |
| Cc1cc(Nc2cc(N3CCN(C)CC3)nc(/C=C/c3ccccc3)n2)n[nH]1 | 0.353 |
| CCc1cc(Nc2nccc(-c3c(-c4ccc(OC)c(C(=O)Nc5c(F)cccc5F)c4)nc4ccccn34)n2)c(OC)cc1N1CCC(N2CCN(S(C)(=O)=O)CC2)CC1 | 0.455 |
| O=C1CN2Cc3c(ccc(Cl)c3Cl)N=C2N1 [Anagrelide hydrochloride] | 0.572 |
| O=C(NCCCNc1nc(Nc2cccc(NC(=O)N3CCCC3)c2)ncc1I)c1cccs1 | 0.558 |
| CCC[C@H](NC(=O)/C(C#N)=C/c1cccc(Br)n1)c1ccccc1 | 0.448 |
| COc1cc2nc(N3CCCN(C)CC3)nc(NC3CCN(Cc4ccccc4)CC3)c2cc1OC | 0.552 |
| C#Cc1cccc(Nc2ncnc3cc(OCCOC)c(OCCOC)cc23)c1 [Erlotinib HCl] | 0.81 |
| CN(C)c1ccccc1CN1CCCN(Cc2ccccc2N(C)C)C1c1ccncc1 | 0.506 |
| COc1cc2c(NC3CCN(C)CC3)nc(N3CCCN(C)CC3)nc2cc1OCCCN(C)C | 0.452 |
| COc1ccc(COc2cc3oc(=O)c4cc(C(C)O)ccc4c3cc2OC)cc1 (stereo not drawn) [Palomid 529] | 0.445 |
| CO[C@@H](C(=O)N1Cc2[nH]nc(NC(=O)c3ccc(N4CCN(C)CC4)cc3)c2C1)c1ccccc1 | 0.615 |
| Cn1cc(C2=C(c3ccc(Cl)cc3Cl)C(=O)NC2=O)c2ccccc21 | 0.512 |
| CCc1ccc(CCOc2ccc(CC3SC(=O)NC3=O)cc2)nc1 (stereo not drawn) [Pioglitazone (Actos)] | 0.476 |
| O=C(O)C1(C(=O)O)CCC1.[NH2-].[NH2-].[Pt+2] [Carboplatin] | 0.554 |
| CS(=O)(=O)c1ccc(C(=O)Nc2ccc(Cl)c(-c3ccccn3)c2)c(Cl)c1 [Vismodegib (GDC-0449)] | 0.568 |
| OCCn1cc(-c2ccc3c(c2)CC/C3=N\O)c(-c2ccncc2)n1 | 0.551 |
| CC[C@@H]1C(=O)N(C)c2cnc(Nc3ccc(C(=O)NC4CCN(C)CC4)cc3OC)nc2N1C1CCCC1 | 0.956 |
| CC[C@]1(O)C[C@H]2CN(CCc3c([nH]c4ccccc34)[C@@](C(=O)OC)(c3cc4c(cc3OC)N(C=O)[C@H]3[C@@](O)(C(=O)OC)[C@H](OC(C)=O)[C@]5(CC)C=CCN6CC[C@]43[C@@H]65)C2)C1 [Vincristine] | 0.967 |
| CC(C)(C)c1ccc(S(=O)(=O)/C=C/C#N)cc1 | 0.513 |
| Cc1cn(-c2cc(NC(=O)c3ccc(C)c(Nc4nccc(-c5cccnc5)n4)c3)cc(C(F)(F)F)c2)cn1 [Nilotinib (AMN-107)] | 0.471 |
| CC(C)(C#N)c1cc(Cn2cncn2)cc(C(C)(C)C#N)c1 [Anastrozole] | 0.506 |
| C=CCn1c(=O)c2cnc(Nc3ccc(N4CCN(C)CC4)cc3)nc2n1-c1cccc(C(C)(C)O)n1 | 0.133 |
| Cn1cnc(N)c2ncnc1-2 [3-Methyladenine] | 0.565 |
| CCc1c2c(nc3ccc(OC(=O)N4CCC(N5CCCCC5)CC4)cc13)-c1cc3c(c(=O)n1C2)COC(=O)[C@]3(O)CC [Irinotecan HCl Trihydrate (Campto)] | 0.649 |

Same assay, conditions: 100 nM; time (day): 5; 177Lu-lilotomab satetraxetan 0.5 ug/ml

| SMILES | growth inhibition by drug plus 177Lu-lilotomab satetraxetan |
| --- | --- |
| CNCc1ccc(-c2[nH]c3cc(F)cc4c3c2CCNC4=O)cc1 | 0.574 |
| O=C(O)c1ccc(-c2c[nH]c3ncc(-c4ccccc4)cc23)cc1C1CCCC1 | 0.488 |
| CC(=O)c1c(C)c2cnc(Nc3ccc(N4CCNCC4)cn3)nc2n(C2CCCC2)c1=O | 0.426 |
| CCN(CC)CCCCNc1ncc2cc(-c3cc(OC)cc(OC)c3)c(NC(=O)NC(C)(C)C)nc2n1 | 0.445 |
| CCC(C)(C)C(=O)O[C@H]1C[C@@H](C)C=C2C=C[C@H](C)[C@H](CC[C@@H]3C[C@@H](O)CC(=O)O3)[C@H]21 [Simvastatin (Zocor)] | 0.501 |
| CC[C@H](Nc1ncnc2[nH]cnc12)c1nc2cccc(F)c2c(=O)n1-c1ccccc1 | 0.554 |
| CC(C=CC(=O)NO)=CC(C)C(=O)c1ccc(N(C)C)cc1 (stereo not drawn) [Trichostatin A (TSA)] | 0.783 |
| COc1ccc2c3n(c(=NC(=O)c4cccnc4)nc2c1OC)CCN3 | 0.551 |
| NC(=O)c1ccc(-c2nc(-c3ccccn3)c(-c3ccc4c(c3)OCO4)[nH]2)cc1 | 0.528 |
| CNC(=O)c1cc(Oc2ccc(NC(=O)Nc3ccc(Cl)c(C(F)(F)F)c3)c(F)c2)ccn1 [Regorafenib (BAY 73-4506)] | 0.629 |
| Cc1cnc(Nc2ccc(OCCN3CCCC3)cc2)nc1Nc1cccc(S(=O)(=O)NC(C)(C)C)c1 | 0.289 |
| CCOc1ccc(Nc2nc(-c3c(C)nc4ccccn34)cs2)cc1 | 0.97 |
| CC(C)C[C@H](NC(=O)[C@H](Cc1ccccc1)NC(=O)c1cnccn1)B(O)O [Bortezomib (Velcade)] | 0.989 |
| O=C1CN2Cc3c(ccc(Cl)c3Cl)N=C2N1 [Anagrelide] | 0.625 |
| Cc1cc(Nc2cc(N3CCN(C)CC3)nc(/C=C/c3ccccc3)n2)n[nH]1 | 0.36 |
| CCc1cc(Nc2nccc(-c3c(-c4ccc(OC)c(C(=O)Nc5c(F)cccc5F)c4)nc4ccccn34)n2)c(OC)cc1N1CCC(N2CCN(S(C)(=O)=O)CC2)CC1 | 0.481 |
| O=C1CN2Cc3c(ccc(Cl)c3Cl)N=C2N1 [Anagrelide hydrochloride] | 0.579 |
| O=C(NCCCNc1nc(Nc2cccc(NC(=O)N3CCCC3)c2)ncc1I)c1cccs1 | 0.603 |
| CCC[C@H](NC(=O)/C(C#N)=C/c1cccc(Br)n1)c1ccccc1 | 0.465 |

| SMILES | growth inhibition by drug plus 177Lu-lilotomab satetraxetan |
| --- | --- |
| COc1cc2nc(N3CCCN(C)CC3)nc(NC3CCN(Cc4ccccc4)CC3)c2cc1OC | 0.569 |
| C#Cc1cccc(Nc2ncnc3cc(OCCOC)c(OCCOC)cc23)c1 [Erlotinib HCl] | 0.788 |
| CN(C)c1ccccc1CN1CCCN(Cc2ccccc2N(C)C)C1c1ccncc1 | 0.504 |
| COc1cc2c(NC3CCN(C)CC3)nc(N3CCCN(C)CC3)nc2cc1OCCCN(C)C | 0.453 |
| COc1ccc(COc2cc3oc(=O)c4cc(C(C)O)ccc4c3cc2OC)cc1 (stereo not drawn) [Palomid 529] | 0.454 |
| CO[C@@H](C(=O)N1Cc2[nH]nc(NC(=O)c3ccc(N4CCN(C)CC4)cc3)c2C1)c1ccccc1 | 0.685 |
| Cn1cc(C2=C(c3ccc(Cl)cc3Cl)C(=O)NC2=O)c2ccccc21 | 0.502 |
| CCc1ccc(CCOc2ccc(CC3SC(=O)NC3=O)cc2)nc1 (stereo not drawn) [Pioglitazone (Actos)] | 0.498 |
| O=C(O)C1(C(=O)O)CCC1.[NH2-].[NH2-].[Pt+2] [Carboplatin] | 0.565 |
| CS(=O)(=O)c1ccc(C(=O)Nc2ccc(Cl)c(-c3ccccn3)c2)c(Cl)c1 [Vismodegib (GDC-0449)] | 0.591 |
| OCCn1cc(-c2ccc3c(c2)CC/C3=N\O)c(-c2ccncc2)n1 | 0.585 |
| CC[C@@H]1C(=O)N(C)c2cnc(Nc3ccc(C(=O)NC4CCN(C)CC4)cc3OC)nc2N1C1CCCC1 | 0.969 |
| CC[C@]1(O)C[C@H]2CN(CCc3c([nH]c4ccccc34)[C@@](C(=O)OC)(c3cc4c(cc3OC)N(C=O)[C@H]3[C@@](O)(C(=O)OC)[C@H](OC(C)=O)[C@]5(CC)C=CCN6CC[C@]43[C@@H]65)C2)C1 [Vincristine] | 0.973 |
| CC(C)(C)c1ccc(S(=O)(=O)/C=C/C#N)cc1 | 0.508 |
| Cc1cn(-c2cc(NC(=O)c3ccc(C)c(Nc4nccc(-c5cccnc5)n4)c3)cc(C(F)(F)F)c2)cn1 [Nilotinib (AMN-107)] | 0.491 |
| CC(C)(C#N)c1cc(Cn2cncn2)cc(C(C)(C)C#N)c1 [Anastrozole] | 0.523 |
| C=CCn1c(=O)c2cnc(Nc3ccc(N4CCN(C)CC4)cc3)nc2n1-c1cccc(C(C)(C)O)n1 | 0.152 |
| Cn1cnc(N)c2ncnc1-2 [3-Methyladenine] | 0.57 |
| CCc1c2c(nc3ccc(OC(=O)N4CCC(N5CCCCC5)CC4)cc13)-c1cc3c(c(=O)n1C2)COC(=O)[C@]3(O)CC [Irinotecan HCl Trihydrate (Campto)] | 0.699 |
